Assay outcomes: PubChem BioAssay, National Center for Advancing Translational Sciences (NCATS)
The list is not random: actives were taken first. Their share in the collection is about 0.87%.
RECQ1 inh-1: RECQ1 (human) helicase inhibition | RECQ1 DNA unwinding, red fluorescence kinetic read | AID 2549 | 0.54% of 240,000 active | P46063 | Potency, µM (series often up to 57.3 µM), for the others: at the highest dose activity, negative = inhibition, actives largely listed as inhibitors;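 also: plate controls were vehicle for no effect and no enzyme for full effect; nearly all actives have a fitted effect of over 30% in size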
Target sequence (P46063 whole entry, looked up): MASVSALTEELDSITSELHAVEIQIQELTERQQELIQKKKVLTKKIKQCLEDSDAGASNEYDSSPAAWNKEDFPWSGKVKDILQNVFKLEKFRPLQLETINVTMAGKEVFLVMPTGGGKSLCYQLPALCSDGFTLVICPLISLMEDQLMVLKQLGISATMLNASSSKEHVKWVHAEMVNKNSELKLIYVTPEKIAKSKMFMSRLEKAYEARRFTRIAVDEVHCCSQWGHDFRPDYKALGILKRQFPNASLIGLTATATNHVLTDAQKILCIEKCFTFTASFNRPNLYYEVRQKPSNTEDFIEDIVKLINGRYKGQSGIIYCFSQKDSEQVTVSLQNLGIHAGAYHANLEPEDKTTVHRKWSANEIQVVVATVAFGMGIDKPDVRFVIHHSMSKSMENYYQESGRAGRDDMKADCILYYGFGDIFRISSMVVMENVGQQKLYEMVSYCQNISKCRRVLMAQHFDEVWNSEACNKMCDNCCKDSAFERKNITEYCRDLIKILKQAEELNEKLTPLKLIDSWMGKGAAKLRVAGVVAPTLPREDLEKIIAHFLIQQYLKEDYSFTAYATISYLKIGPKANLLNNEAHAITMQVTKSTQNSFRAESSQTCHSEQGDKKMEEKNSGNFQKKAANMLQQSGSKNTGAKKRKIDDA
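RECQ1T1 50 nM; forked duplex (20 bp + 30-nt ss tails) 200 nM, ATP 2 mM final; pH 8.0, 2 mM MgCl2, 2.5 ug/ml poly(dI-dC); 15 min compound preincubation; discontinuous kinetic read over 2 h at RT.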
GCN5L2 inh: blocks human GCN5L2 histone acetyltransferase; GCN5L2 HAT assay, ThioGlo1 CoA-SH fluorescence; Potency, µM (series often up to 58.9 µM), for inactives: at the highest dose activity change, negative = inhibition, most hits filed as inhibitors; 0.21% of 390,000 active; AID 504327
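Compounds, pin-transferred from DMSO stocks, meet 20nM GCN5L2 for 15 min before the reaction begins with H3(1-25) peptide (75uM) and acetyl-CoA (70uM). Thiol-reactive ThioGlo1 reports CoA release over 20 min at room temperature.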
APE1 inh: APE1 (human) endonuclease inhibition; recombinant APE1, TAMRA/BHQ-2 abasic DNA cleavage fluorescence; AID 2517; Potency, µM (series often up to 65.8 µM), for inactives: top-dose activity change, negative = inhibition, most hits filed as inhibitors; 0.35% of 350,000 active; P27695;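 also: plate controls were vehicle for no effect and reference inhibitor for full effect; nearly all actives have a fitted effect of over 55% in size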
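Activity was derived from the fluorescence gain between first and third kinetic reads (60 s intervals, ex 525/em 598 nm) after 50 nM THF-abasic TAMRA/BHQ-2 duplex was added to 0.75 nM APE1 preincubated 15 min with compound.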
RGS4 inhibitor: inhibitors of human regulator of G protein signaling 4; 0.039% of 390,000 active; Transcreener GDP fluorescence polarization, RGS4-accelerated GTP hydrolysis; AID 504845; Potency, µM (series often up to 114 µM), for inactives: top-dose activity change, negative = inhibition, usual class: inhibitors; P49798; also: nearly all actives have a fitted effect of over 75% in size
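MLSMR compounds (23 nl, pin-transferred) preincubated 10 min at room temperature with a 500nM (2x) first reagent, then RGS4 at 900nM (2x) plus Transcreener GDP mix added; fluorescence polarization (620/688 nm) read before and after 90 min at 30 °C.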
TDP1 block: TDP1 (human) enzyme inhibition | Q9NUW8 | recombinant TDP1, AlphaScreen DNA substrate cleavage | Potency, µM (doses to about 130 µM), inactives show top-dose activity change, negative = inhibition, most hits filed as inhibitors | 0.28% of 350,000 active | AID 485290; also: nearly all actives have a fitted effect of over 40% in size
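Signal: AlphaScreen proximity between streptavidin donor and anti-FITC acceptor beads on intact substrate. Reaction: Tdp1 1 nM, substrate 15 nM final, 5 min RT after 15 min compound preincubation.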
BLM inh: blocks DNA unwinding by human BLM helicase. 0.2% of 350,000 active. AID 2528. P54132. Potency, µM (doses to about 56.1 µM), without a hit: at the top dose activity change, negative = inhibition, actives largely listed as inhibitors. recombinant BLM DNA unwinding, fluorescence dequenching;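 also: plate controls were vehicle for no effect and no enzyme for full effect; nearly all actives have a fitted effect of over 35% in size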
RECQ1 conf: confirmation of human RECQ1 helicase inhibitors; RECQ1 helicase DNA unwinding, fluorescence; Potency, µM (titrated, usually from 229 µM), without a hit: at the top dose activity change, negative = inhibition, hits mostly inhibitors; shares compounds with RECQ1 inh-1; 28% of 610 active; also: nearly all actives have a fitted effect of over 45% in size
ADP FP counter: displaces ADP in a fluorescence polarization counter-screen for RECQ1 hits. shares compounds with RECQ1 inh-1. ADP fluorescence polarization displacement counterscreen. Potency, µM (top dose mostly 228 µM), without a hit: at the highest dose activity change, negative = inhibition, hits mostly inhibitors. 27% of 530 active. AID 2711; also: nearly all actives have a fitted effect of over 45% in size
RECQ1 inh-2: confirmation of human RECQ1 helicase inhibitors; shares compounds with RECQ1 inh-1; recombinant RECQ1 DNA unwinding, red fluorescence; Potency, µM (highest dose often 119 µM), for the others: top-dose activity, negative = inhibition, usual class: inhibitors; 15% of 1,100 active; also: nearly all actives have a fitted effect of over 50% in size
An asterisk follows results filed as active; i = inactive; ? = inconclusive; nt = no result given; [ ] = another dose, or the depositor's remark. Calls follow the shape of the dose curve; as a rule, active = well fitted curve in the direction sought with a large enough effect; inconclusive = small, poorly fitted or top-dose-only effect, or another doubt; inactive = no such curve, though single readings can be large; an effect the other way counts as inactive or inconclusive. Unless noted, % is scaled to controls: 0 for no effect and ±100 for the full control effect; potency is read from the fitted curve at half-maximal effect.

SMILES	RECQ1 inh-1	GCN5L2 inh	APE1 inh	RGS4 inhibitor	TDP1 block	BLM inh	RECQ1 inh-2	others
COc1ccc(NC(=O)c2cc([N+](=O)[O-])ccc2NC(=O)CNCc2ccccn2)c(OC)c1	nt	-10.2%	12.8%	?	7.8%	-4.0%	nt
CCN(CC)c1ccc2nc3c4ccccc4c(=O)cc-3oc2c1	nt	0.6%	-20.4%	-109.0%	nt	-22.1%	nt
Cc1ccc(C(CCN(Cc2ccccc2)C(=O)c2ccco2)c2ccco2)cc1 (stereo not drawn)	20µM*	?	-11.5%	?	-3.1%	?	?	RECQ1 conf=50.1µM*;ADP FP counter=23.5%[91.9 µM]
CC(C)CO/N=C1/C[C@@H](O)[C@@H](O)[C@@H]2[C@@H]3C(=O)N(Cc4ccccc4)C(=O)[C@H]3CC[C@@H]12	i[11.5 µM]	nt	14.4%[12.4 µM]	nt	2.6%[21 µM]	-3.6%[12.4 µM]	nt
O=S(=O)(c1ccc2nc(-c3ccco3)c(-c3ccco3)nc2c1)N1CCOCC1	31.6µM*	?	?	?	0.9%	14.1µM*	14.9%
COc1cccc(F)c1C(=O)NC(=O)Nc1ccc2nc(C)oc2c1	35.5µM*	-8.2%	?	-10.8%	?	-6.1%	25.6%
O=C(/C=C/c1ccco1)N(c1ccccn1)c1ccccn1	?	?	?	-36.6%	nt	?	44.7µM*
Oc1ccc(/C=N/N=C/c2ccc(O)c(O)c2)cc1O	nt	-4.7%	?	-8.2%[56.9 µM]	nt	?	nt
NC(=O)c1cc[n+](CC2=C(C(=O)[O-])N3C(=O)[C@@H](NC(=O)Cc4cccs4)[C@H]3SC2)cc1	nt	nt	-2.8%[21 µM]	nt	nt	nt	nt
O=C(CSc1nnnn1-c1ccc(F)cc1)c1ccc(O)c(O)c1	5.01µM*	-6.1%	6.4%	-14.0%	7.9%	-1.0%	?	RECQ1 conf=-9.6%[114 µM];ADP FP counter=4.6%[91.9 µM]
CC(C)C(NS(=O)(=O)c1ccc2c(c1)oc(=O)n2C)C(=O)N1CCN(c2cccc(Cl)c2)CC1 (stereo not drawn)	nt	-7.6%	nt	-6.9%	5.8%	0.9%	nt
Cc1ccc2nc(/C(C#N)=C/c3ccc(-c4ccc(F)cc4F)o3)[nH]c2c1	nt	-2.8%	nt	6.9%	-11.9%[12.3 µM]	-27.1%	nt
O=C1c2ccccc2C(=O)N1c1cccc2ccncc12	nt	nt	nt	nt	1.6%	nt	nt
CC(C)CC1=C/C(=C/c2ccc(-c3ccccc3)o2)C(=O)O1	25.1µM*	?	?	?	5.3%	-25.0%	nt	RECQ1 conf=?
C=CCNc1oc(-c2ccc(F)cc2)nc1C#N	nt	nt	49.1%	nt	nt	nt	nt
Cc1ccc(-c2cn3cccnc3n2)cc1NC(=O)c1ccc(Br)o1	-12.7%	-10.7%	9.8%	23.2%	4.6%	-2.9%	nt
CCOc1ccccc1-c1nnc2n1N=C(c1cccc(OC)c1)CS2	-12.0%	nt	-6.7%	nt	13.8%	1.8%	nt
CN(CCCc1cnc[nH]1)C(=S)NCCCN(Cc1ccc(Cl)cc1)c1ccc(Br)cn1	nt	nt	nt	-9.9%	nt	nt	nt
COc1cccc(C2c3c(ncn(-c4ccccc4SC)c3=N)Oc3ccc4ccccc4c32)c1 (stereo not drawn)	nt	nt	nt	nt	5.3%	nt	nt
O=C1c2ccccc2C(=O)N1c1ccc2ccccc2n1	nt	nt	nt	nt	1.5%	nt	nt
O=[N+]([O-])c1ccccc1-c1ccc(/C=N/n2cnnc2)o1	-1.3%	37.9%	-14.2%	10.9%	-7.8%	0.7%	nt
Cc1ccccc1CSc1nnc(NC(=O)Cc2cccs2)s1	39.8µM*	-2.6%	?	-5.7%	2.6%	-21.1%	-28.5%
CCOC(=O)C1(CC2CC2)CCN(S(=O)(=O)/C=C/c2ccccc2)CC1	?	-15.4%	6.1%	-5.2%	-9.6%	-4.9%	-16.8%
O=S1(=O)NCC23CCC(CC21)O3 (stereo not drawn)	0.7%	nt	-6.6%	-1.1%	7.9%	-2.3%	nt
O=C1N/C(=N\S(=O)(=O)Cc2ccccc2)S/C1=C/c1cc([N+](=O)[O-])ccc1O	13.0%	-6.4%	-1.5%	-20.0%	-2.9%	-6.4%	nt	RECQ1 conf=19.6%;ADP FP counter=-2.3%
SMILES	RECQ1 inh-1	GCN5L2 inh	APE1 inh	RGS4 inhibitor	TDP1 block	BLM inh	RECQ1 inh-2	others
Cn1cncc1C#Cc1c(C=O)[nH]c2ccccc12	nt	-7.8%	-8.9%	-16.6%	-2.6%	nt	nt
COc1ccc(OC)c(NC(=O)c2ccc(-c3csc(C)n3)cc2)c1	nt	-3.0%	-22.1%	-43.2%	nt	-21.4%	nt
Cc1cccc(OCC(=O)Nc2ccc(C(=O)Nc3ccccc3C(=O)O)cc2)c1C	nt	?	0.5%	25.1%	1.8%	-10.2%	nt
O=C(NCc1ccco1)c1ccc(S(=O)(=O)N2CCOCC2)cc1	?	-28.4%	31.6µM*	-34.7%	nt	-26.6%	-20.3%
CCc1nnc(NC(=O)c2cc(-c3ccco3)nc3ccccc23)s1	?	-11.3%	?	?	-3.5%	-20.0%	?
O=C1c2ccccc2C(=O)C1c1cc2ccccc2cn1	nt	nt	nt	-8.0%	-18.2%	nt	nt
CC(CCc1ccccc1)NC(=O)CSc1n[nH]c(-c2ccc(F)cc2)n1 (stereo not drawn)	nt	-8.7%	nt	9.6%	5.4%	-1.8%	nt
Cc1[nH]c2ccccc2c1C(=O)COC(=O)C1CC(=O)N(Cc2ccco2)C1 (stereo not drawn)	-0.9%	-1.1%	-2.2%	37.2%	5.8%	-0.1%	nt
COc1ccc(OC)c(-c2csc(NC(=O)Cn3[nH]c(=O)c4ccccc4c3=O)n2)c1	28.2µM*	-4.8%	-4.4%	?	0.0%	-11.3%	?
CCOC(=O)c1sc(NC(C)=O)nc1C	-4.0%	-2.1%	-2.5%	-39.8%	0.0%	0.0%	nt
O=c1oc2cc(O)ccc2cc1-c1ccccc1	nt	?	32.9%	-18.4%	0.9%	1.0%	nt
O=S(=O)(Nc1cccc2cccnc12)c1cccs1	nt	nt	nt	-2.6%	1.3%	nt	nt
